Test [1] is described as follows: qHTS assay to identify small molecule antagonists of the glucocorticoid receptor (GR) signaling pathway - cell viability counter screen (AID 720693). Note: nearly all actives have a fitted effect of over 55% in size. For orientation: Quantitative high-throughput screening tests each substance at several concentrations.
The nature of test [2]: qHTS assay for identifying genotoxic compounds that show differential cytotoxicity against isogenic chicken DT40 cell lines with known DNA damage response pathways - Rev3 mutant cell line (AID 743014). Note: nearly all actives have a fitted effect of over 55% in size.
Test [3] in a line: qHTS assay for identifying genotoxic compounds that show differential cytotoxicity against isogenic chicken DT40 cell lines with known DNA damage response pathways - Rad54/Ku70 mutant cell line (AID 743015). Note: nearly all actives have a fitted effect of over 60% in size.
A short description of test [4]: qHTS assay to identify small molecule antagonists of the androgen receptor (AR) signaling pathway - cell viability counter screen (AID 743033; note: nearly all actives have a fitted effect of over 45% in size).
In test [5] the target is Androgen receptor (Homo sapiens) (UniProt P10275). In words: qHTS assay to identify small molecule agonists of the androgen receptor (AR) signaling pathway using the MDA cell line (AID 743040; note: nearly all actives have a fitted effect of over 20% in size). In a few lines: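 After a 5 h incubation at 37C and 0% CO2, MDA-kb2 reporter cells were dosed with compounds in DMSO and kept 16 h under the same conditions. Luciferase activity was then read as luminescence with ONE-Glo.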
Androgen receptor (Homo sapiens), sequence (P10275 whole entry, looked up): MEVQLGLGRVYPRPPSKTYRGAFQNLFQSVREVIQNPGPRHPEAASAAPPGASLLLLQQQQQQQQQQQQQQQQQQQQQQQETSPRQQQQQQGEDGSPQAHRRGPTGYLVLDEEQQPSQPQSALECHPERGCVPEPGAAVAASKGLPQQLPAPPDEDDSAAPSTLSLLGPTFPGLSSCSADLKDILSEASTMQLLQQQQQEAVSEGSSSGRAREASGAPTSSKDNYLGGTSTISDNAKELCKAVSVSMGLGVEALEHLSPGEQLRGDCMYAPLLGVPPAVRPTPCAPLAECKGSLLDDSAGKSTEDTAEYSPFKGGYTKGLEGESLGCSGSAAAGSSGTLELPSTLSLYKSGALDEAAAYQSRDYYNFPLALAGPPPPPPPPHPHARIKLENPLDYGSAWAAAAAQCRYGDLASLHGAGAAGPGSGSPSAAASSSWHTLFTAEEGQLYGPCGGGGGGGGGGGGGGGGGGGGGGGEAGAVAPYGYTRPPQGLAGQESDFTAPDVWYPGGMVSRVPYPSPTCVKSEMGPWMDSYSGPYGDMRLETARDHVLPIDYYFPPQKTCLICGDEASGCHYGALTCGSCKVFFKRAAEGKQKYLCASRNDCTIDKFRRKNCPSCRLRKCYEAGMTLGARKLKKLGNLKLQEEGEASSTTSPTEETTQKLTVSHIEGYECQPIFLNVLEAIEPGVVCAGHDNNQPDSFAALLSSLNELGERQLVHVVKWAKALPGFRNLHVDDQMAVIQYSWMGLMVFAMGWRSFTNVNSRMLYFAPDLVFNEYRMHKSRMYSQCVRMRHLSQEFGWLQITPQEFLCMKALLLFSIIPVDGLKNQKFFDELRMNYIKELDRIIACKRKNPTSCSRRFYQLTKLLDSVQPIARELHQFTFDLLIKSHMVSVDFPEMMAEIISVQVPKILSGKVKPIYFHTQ

Test [6] in a line: qHTS assay to identify small molecule antagonists of the androgen receptor (AR) signaling pathway using the MDA cell line - cell viability counter screen (AID 743041; note: nearly all actives have a fitted effect of over 45% in size). In a few lines: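 R1881-driven MDA-kb2 AR-luc cells, 3,000/well, were dosed with library compounds for 16 h; cell health came from CellTiter-Fluor fluorescence in the reporter wells.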
In test [7] the target is Androgen receptor (Homo sapiens) (UniProt P10275). As to the kind of experiment: qHTS assay to identify small molecule antagonists of the androgen receptor (AR) signaling pathway using the MDA cell line (AID 743042; note: nearly all actives have a fitted effect of over 55% in size). The method, boiled down:
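Antagonist mode: compounds plus R1881 agonist added to MDA-kb2 AR-luc cells, incubated 16 h at 37C. Luciferase reporter luminescence quantified, with multiplexed CellTiter-Fluor readout for cell viability.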

Test [8] can be described thus: qHTS assay to identify small molecule antagonists of the thyroid receptor (TR) signaling pathway - cell viability counter screen (AID 743064). Note: nearly all actives have a fitted effect of over 50% in size. In a few lines:
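Fluorescence from CellTiter-Fluor, added after 23.5 h exposure at 37 °C, reported viability of GH3.TRE-Luc cells co-treated with compound and 1 nM T3. Measured in the same wells as the luciferase TR readout.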

Test [9] in a line: qHTS assay to identify small molecule antagonists of the thyroid receptor (TR) signaling pathway (AID 743065). Note: series mostly up to about 70 µM; nearly all actives have a fitted effect of over 55% in size. The method, boiled down: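 Antagonism measured as loss of luciferase signal in GH3 cells stably carrying a TRE-luciferase reporter, co-treated with compound and T3 (1 nM final) for 23.5 h at 37 C. Viability was read in the same well by CellTiter-Fluor.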
The test system of test [10] is thyroid hormone receptor (rat, GH3 cells). In words: qHTS assay to identify small molecule agonists of the thyroid receptor (TR) signaling pathway (AID 743066; calls by dose curve).
A short description of test [11]: qHTS assay to identify small molecule antagonists of the estrogen receptor alpha (ER-alpha) signaling pathway - cell viability counter screen (AID 743074; calls by dose curve;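 note: HEK293 cells carrying ER-alpha-UAS-bla reporter stimulated with 17beta-estradiol; nearly all actives have a fitted effect of over 45% in size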).
In test [12] the target is Estrogen receptor (Homo sapiens) (UniProt P03372). In words: qHTS assay to identify small molecule agonists of the estrogen receptor alpha (ER-alpha) signaling pathway (AID 743075; calls by dose curve).
Estrogen receptor (Homo sapiens), sequence (P03372 whole entry, looked up): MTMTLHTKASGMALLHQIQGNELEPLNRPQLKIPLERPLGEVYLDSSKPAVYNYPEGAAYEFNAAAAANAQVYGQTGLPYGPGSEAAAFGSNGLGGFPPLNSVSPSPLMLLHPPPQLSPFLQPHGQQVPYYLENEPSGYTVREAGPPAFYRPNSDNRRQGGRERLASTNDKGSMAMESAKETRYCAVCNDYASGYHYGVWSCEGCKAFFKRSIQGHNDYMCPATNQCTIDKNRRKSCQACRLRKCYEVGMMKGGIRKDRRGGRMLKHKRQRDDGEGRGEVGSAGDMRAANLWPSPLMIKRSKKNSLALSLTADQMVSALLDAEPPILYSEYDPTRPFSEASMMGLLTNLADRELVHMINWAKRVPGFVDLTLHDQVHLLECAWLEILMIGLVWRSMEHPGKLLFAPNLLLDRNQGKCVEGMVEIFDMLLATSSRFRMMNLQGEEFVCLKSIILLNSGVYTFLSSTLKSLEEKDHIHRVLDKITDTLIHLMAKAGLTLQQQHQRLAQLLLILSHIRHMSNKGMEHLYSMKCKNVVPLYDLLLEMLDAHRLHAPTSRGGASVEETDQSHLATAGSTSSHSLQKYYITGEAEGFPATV
The target is the same in test [13]. As to the kind of experiment: qHTS assay to identify small molecule agonists of the estrogen receptor alpha (ER-alpha) signaling pathway using the BG1 cell line (AID 743079). Note: nearly all actives have a fitted effect of over 20% in size.
Test [14] in a line: qHTS assay to identify small molecule antagonists of the estrogen receptor alpha (ER-alpha) signaling pathway using the BG1 cell line (AID 743080; calls by dose curve;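 note: BG1 cells stimulated with 17beta-estradiol alongside compound; series mostly up to about 70 µM; nearly all actives have a fitted effect of over 25% in size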). The method, boiled down:
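BG1-Luc-4E2 cells (endogenous full-length ER-alpha, 4xERE luciferase) hormone-starved 5 days in charcoal-stripped FBS, plated 4,000/well for 24 h, then compound plus 17beta-estradiol for 21.5 h at 37 C; ONE-Glo luminescence read.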

Test [15] is described as follows: qHTS assay to identify small molecule antagonists of the estrogen receptor alpha (ER-alpha) signaling pathway using the BG1 cell line - cell viability counter screen (AID 743081).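 Note: compound given together with 17beta-estradiol as the ER stimulus; series mostly up to about 70 µM; nearly all actives have a fitted effect of over 45% in size.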
Test [16] concerns the target Aromatase (Homo sapiens) (UniProt P11511). In words: qHTS assay to identify aromatase inhibitors (AID 743083).
A short description of test [17]: qHTS assay to identify aromatase inhibitors - cell viability counter screen (AID 743084).
Test [18] in a line: qHTS assay for identifying genotoxic compounds that show differential cytotoxicity against isogenic chicken DT40 cell lines with known DNA damage response pathways - wild type cell line (AID 743012). Note: nearly all actives have a fitted effect of over 60% in size. Note: potency is the fitted concentration of half-maximal effect. In a few lines: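 Using parental DT40 (300 cells/well), compounds delivered in DMSO incubate 40 h at 37 C/5% CO2. CellTiter-Glo reagent then stands 30 min at room temperature, and luminescence gives cell viability.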

Test [19] has as its target Estrogen receptor (Homo sapiens) (UniProt P03372). As to the kind of experiment: qHTS assay to identify small molecule antagonists of the estrogen receptor alpha (ER-alpha) signaling pathway (AID 743069; active = well fitted curve in the direction sought with a large enough effect in the signal ratio in the repeat runs, not every such curve was filed as active; the % refers to the signal ratio). The method, boiled down:
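Compound effects are measured against 17beta-estradiol stimulation in HEK293 cells with a UAS-controlled beta-lactamase reporter for ER-alpha. Exposure lasts 18 hr at 37C; LiveBLAzer B/G FRET substrate follows for 2 hr at room temperature.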

We go through 13 molecules from PubChem BioAssay (Tox21).

Records with an inconclusive call do not appear. Activity calls are given as the source filed them. Unless noted, calls come from the whole dose curve; as a rule, active = well fitted curve in the direction sought with a large enough effect in the repeat runs; inconclusive = weak or mixed curves; inactive = no such curve, though single readings can be large; an effect the other way counts as inactive or inconclusive.

Aromatase (Homo sapiens), sequence (P11511 whole entry, looked up): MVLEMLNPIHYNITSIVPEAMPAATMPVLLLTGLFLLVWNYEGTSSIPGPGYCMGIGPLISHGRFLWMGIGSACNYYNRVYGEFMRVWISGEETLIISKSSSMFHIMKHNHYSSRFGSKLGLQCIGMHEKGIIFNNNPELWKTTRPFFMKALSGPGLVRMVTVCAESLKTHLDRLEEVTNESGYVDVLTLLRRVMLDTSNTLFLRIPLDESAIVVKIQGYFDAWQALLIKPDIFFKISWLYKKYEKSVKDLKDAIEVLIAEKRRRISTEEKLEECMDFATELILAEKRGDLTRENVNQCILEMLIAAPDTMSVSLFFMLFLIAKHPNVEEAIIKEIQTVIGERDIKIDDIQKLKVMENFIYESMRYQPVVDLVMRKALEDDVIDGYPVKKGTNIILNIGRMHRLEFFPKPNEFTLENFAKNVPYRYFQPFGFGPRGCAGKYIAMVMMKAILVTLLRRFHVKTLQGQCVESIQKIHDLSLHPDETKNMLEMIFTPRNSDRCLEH

As for `CCO[Si](CC)(OCC)OCC`, the result in test [1], in test [4], in [7], in test [10], in test [11] and in test [14] was inactive. Besides, the call in [16] was inactive. For the same molecule, the Potency result in [2], in test [3], in test [5], in [6], in [8] and in [9] was “inactive” throughout. The Potency entry in [12], in test [13], in test [15] and in test [17] was “inactive” each time.

Turning to `CCCCSCCCC`, the molecule was called inactive in [1], in test [10], in test [11] and in test [16]. The Potency result in test [18], in test [2], in test [3], in [6], in test [8] and in test [9] was “inactive” in each case. Also, the Potency entry in [15] and in test [17] was “inactive” throughout.

For the molecule `CC(Oc1cc(Cl)ccc1Cl)C(=O)O` (stereo not given), the call in test [1], in [4], in test [7], in test [10], in test [11] and in test [16] was inactive. For the same molecule, the Potency result in test [18], in [2], in test [5], in test [6], in test [8] and in test [9] was “inactive” in each case. Also, the Potency entry in test [15] is “inactive”.

As to `CC(N)CCCC(C)(C)O` (stereo not given), the molecule was classed as inactive in test [1], in test [10], in test [11] and in [16]. The Potency entry in test [18], in test [2], in test [3], in [6], in test [8] and in test [9] was “inactive” each time. Moreover, the Potency entry in test [15] and in test [17] was “inactive” in each case.

Regarding `Cc1ccccc1C(N)=O`, the call in test [1], in test [4], in [10], in [19], in test [11] and in test [14] was inactive. Further, the molecule was called inactive in test [16]. The Potency entry in test [18], in [3], in [6], in [8], in test [9] and in test [12] was “inactive” in each case. Further, the Potency entry in test [13], in [15] and in [17] was “inactive” in each case.

With `Cc1cccc(Cl)c1`, the molecule was classed as inactive in test [1], in test [10], in test [11] and in [16]. Besides, the Potency entry in [18], in [3], in test [6], in test [8], in test [9] and in test [15] was “inactive” each time. For the same molecule, in test [17], the Potency entry was “inactive”.

Consider `CC1c2ccccc2CN1NC(=O)c1ccc(Cl)c(S(N)(=O)=O)c1` (stereo not given), for which the call in test [1], in [10], in [11], in test [14] and in [16] was inactive. Also, the Potency entry in test [18], in test [2], in test [3], in [6], in test [8] and in test [9] was “inactive” in each case. Besides, the Potency entry in [12], in test [13] and in [15] was “inactive” in each case.

As to `CC(C)COC(=O)c1ccccc1`, the molecule was called inactive in [1], in test [4], in test [7], in [10], in test [11] and in [14]. For the same molecule, the Potency entry in [18], in [5], in [6], in [8], in [9] and in [12] was “inactive” throughout. In addition, the Potency entry in test [15] and in [17] was “inactive” each time.

For the molecule `Cc1c(NC(=O)c2cccnc2)c(=O)n(-c2ccccc2)n1C`, the molecule was called inactive in test [1], in test [10], in test [19], in [11], in test [14] and in test [16]. Also, the Potency entry in [18], in [2], in test [3], in test [6], in [9] and in [12] was “inactive” throughout. For the same molecule, the Potency result in test [13], in test [15] and in test [17] was “inactive” in each case.

For the molecule `C=CC(=O)CCCCC`, the molecule was called inactive in test [1], in test [10] and in test [16]. Moreover, the Potency result in [18], in test [2], in [3], in test [6], in [8] and in test [15] was “inactive” each time. Also, the Potency entry in test [17] was “inactive”.

On to `N#CCC(=O)NN`, for which the outcome in test [1], in [10], in test [11], in [14] and in test [16] was inactive. Also, the Potency result in test [18], in test [2], in [3], in test [8], in test [9] and in test [12] was “inactive” throughout. Also, the Potency result in test [13], in test [15] and in test [17] was “inactive” throughout.

As for `CC1CCc2c(N3CCC(O)CC3)c(F)cc3c(=O)c(C(=O)O)cn1c23` (stereo not given), the outcome in test [1], in test [4], in test [10], in [11], in test [14] and in test [16] was inactive. For the same molecule, the Potency in test [18] is 26.6 µM (active). In addition, the Potency result in test [6], in test [8], in test [12], in test [13], in test [15] and in test [17] was “inactive” throughout.

As to `Cc1cc(C)c(C(=O)O)c(C)c1`, the call in test [1], in [10], in [11], in test [14] and in test [16] was inactive. The Potency result in test [18], in test [2], in test [3], in test [6], in test [8] and in test [12] was “inactive” each time. In addition, the Potency entry in test [13], in [15] and in test [17] was “inactive” in each case.
